Measurements reported in ChEMBL document CHEMBL3988442, “University of Dundee, Small-Polar-MMV Screening Library” (2021).
For some assays here: Measured potencies and affinities stand elsewhere.

How the values were obtained:
Design in all cases: scale not given: direction of the effect not stated beside the values
[1] = molecular target: Protein translocase subunit SecA (Escherichia coli (strain K12)) (UniProt P10408); assay: Assay to Identify E. coli SecA ATPase Inhibitors; format: functional; conditions: 30 µM
[2] = molecular target: T1, Ubiquitin-activating enzyme e1, putative (Leishmania donovani (strain BPK282A1)) (UniProt E9BSI1); assay: Leishmania donovani Ubiquitin Activating Enzyme (LdE1); format: functional; conditions: 30 µM
T1 sequence (whole entry): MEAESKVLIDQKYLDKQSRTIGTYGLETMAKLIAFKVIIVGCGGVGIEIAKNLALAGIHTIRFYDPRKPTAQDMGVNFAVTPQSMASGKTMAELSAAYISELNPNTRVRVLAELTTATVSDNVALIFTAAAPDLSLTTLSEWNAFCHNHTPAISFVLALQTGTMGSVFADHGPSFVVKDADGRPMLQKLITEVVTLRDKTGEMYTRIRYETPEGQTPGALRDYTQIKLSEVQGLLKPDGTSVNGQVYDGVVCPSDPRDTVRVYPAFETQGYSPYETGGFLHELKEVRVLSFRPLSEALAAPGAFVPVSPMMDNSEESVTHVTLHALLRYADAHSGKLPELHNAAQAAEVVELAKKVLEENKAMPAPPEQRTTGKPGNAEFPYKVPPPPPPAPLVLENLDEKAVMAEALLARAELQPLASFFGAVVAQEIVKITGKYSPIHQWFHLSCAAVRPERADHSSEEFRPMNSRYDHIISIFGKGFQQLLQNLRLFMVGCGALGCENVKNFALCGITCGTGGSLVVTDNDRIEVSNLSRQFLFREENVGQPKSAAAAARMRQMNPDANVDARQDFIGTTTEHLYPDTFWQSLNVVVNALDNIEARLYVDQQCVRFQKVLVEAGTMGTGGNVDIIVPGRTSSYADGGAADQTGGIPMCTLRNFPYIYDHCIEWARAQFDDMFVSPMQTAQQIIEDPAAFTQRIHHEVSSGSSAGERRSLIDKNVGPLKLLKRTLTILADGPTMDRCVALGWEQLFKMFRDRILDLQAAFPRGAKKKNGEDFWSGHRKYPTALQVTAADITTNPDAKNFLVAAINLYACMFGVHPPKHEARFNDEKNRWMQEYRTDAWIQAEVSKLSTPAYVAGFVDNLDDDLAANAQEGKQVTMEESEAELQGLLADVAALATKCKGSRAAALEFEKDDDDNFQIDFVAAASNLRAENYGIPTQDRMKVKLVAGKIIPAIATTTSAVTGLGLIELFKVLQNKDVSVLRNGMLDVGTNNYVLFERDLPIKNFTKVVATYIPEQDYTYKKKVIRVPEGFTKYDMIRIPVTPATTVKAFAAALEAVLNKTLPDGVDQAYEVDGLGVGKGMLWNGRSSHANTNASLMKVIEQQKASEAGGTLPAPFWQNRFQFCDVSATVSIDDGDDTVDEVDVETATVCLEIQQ

[3] = molecular target: Sialic acid-binding Ig-like lectin 9 (Homo sapiens) (UniProt Q9Y336); assay: Hs-Siglec9 ALPHAscreen SOP 20170721; conditions: 10 µM
Trypanosoma cruzi = assay: Trypanosoma cruzi phosphomannomutase and mannose-1-phosphate guanylyltransferase assay; format: functional; conditions: 10 µM
[4] = molecular target: T2, Arginase-2, mitochondrial (Homo sapiens) (UniProt P78540); assay: in vitro enzyme assay to detect the production of urea directly proportional to the activity of Arginase II; format: functional; conditions: 33.3 µM; further: in the data most compounds retested in dose-response had high values
T2 sequence (whole entry): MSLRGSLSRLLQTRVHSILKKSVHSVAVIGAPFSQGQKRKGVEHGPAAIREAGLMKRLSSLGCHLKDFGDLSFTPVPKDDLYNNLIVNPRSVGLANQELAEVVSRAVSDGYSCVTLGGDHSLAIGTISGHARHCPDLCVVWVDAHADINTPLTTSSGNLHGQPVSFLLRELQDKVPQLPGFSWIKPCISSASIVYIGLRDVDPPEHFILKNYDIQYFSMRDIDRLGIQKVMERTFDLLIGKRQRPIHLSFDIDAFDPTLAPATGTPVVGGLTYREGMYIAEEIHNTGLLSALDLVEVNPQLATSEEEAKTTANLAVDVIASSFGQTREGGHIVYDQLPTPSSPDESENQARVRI

[5] = molecular target: T3, Proteasome subunit beta (Trypanosoma cruzi) (UniProt O96673); assay: Trypanosoma cruzi proteasome chymotrypsin-like activity (TcProtChymo) assay.; further: in the data most compounds retested in dose-response had high values; format: functional; conditions: 9.37 µM
T3 sequence (whole entry): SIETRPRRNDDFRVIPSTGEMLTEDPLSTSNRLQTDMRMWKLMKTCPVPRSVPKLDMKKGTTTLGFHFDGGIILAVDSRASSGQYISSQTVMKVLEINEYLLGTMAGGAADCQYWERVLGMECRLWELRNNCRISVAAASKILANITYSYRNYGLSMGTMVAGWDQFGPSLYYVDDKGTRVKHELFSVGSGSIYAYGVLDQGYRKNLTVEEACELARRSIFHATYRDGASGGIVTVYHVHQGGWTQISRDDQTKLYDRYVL

Homo sapiens = species: Homo sapiens; assay: To identify inhibition of the IFN signalling (Jak-Stat) pathway via expression of an eGFP reporter gene under the control of an IFN-stimulated response element (ISRE) containing MxA promoter.; format: functional; conditions: 30 µM
[6] = molecular target: T4, Tyrosyl-tRNA synthetase, putative (Trypanosoma cruzi (strain CL Brener)) (UniProt Q4DSP6); assay: Trypanosoma cruzi tyrosyl tRNA synthetase (TcYRS) _High Tyrosine SOP; format: functional; conditions: 30 µM; further: in the data most compounds retested in dose-response had high values
T4 sequence (whole entry): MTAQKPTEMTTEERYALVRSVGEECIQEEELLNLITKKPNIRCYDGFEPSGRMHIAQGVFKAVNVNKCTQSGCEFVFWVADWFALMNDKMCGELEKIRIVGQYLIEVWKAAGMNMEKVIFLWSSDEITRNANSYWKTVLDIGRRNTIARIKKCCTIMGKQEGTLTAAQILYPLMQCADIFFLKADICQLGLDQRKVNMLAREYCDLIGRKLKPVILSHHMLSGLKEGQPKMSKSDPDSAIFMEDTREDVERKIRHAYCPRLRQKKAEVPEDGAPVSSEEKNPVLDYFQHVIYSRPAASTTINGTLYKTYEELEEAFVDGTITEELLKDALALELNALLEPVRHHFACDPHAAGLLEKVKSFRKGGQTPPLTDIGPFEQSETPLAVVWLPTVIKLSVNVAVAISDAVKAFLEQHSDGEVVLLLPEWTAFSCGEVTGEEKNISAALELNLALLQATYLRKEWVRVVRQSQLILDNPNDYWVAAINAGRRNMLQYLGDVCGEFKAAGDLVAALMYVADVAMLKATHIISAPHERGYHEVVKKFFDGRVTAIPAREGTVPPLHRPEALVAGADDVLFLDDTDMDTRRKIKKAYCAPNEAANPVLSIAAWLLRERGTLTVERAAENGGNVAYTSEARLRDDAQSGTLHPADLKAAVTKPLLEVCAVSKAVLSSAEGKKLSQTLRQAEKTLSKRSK

[7] = molecular target: T4, Tyrosyl-tRNA synthetase, putative (Trypanosoma cruzi (strain CL Brener)); assay: Trypanosoma cruzi tyrosyl tRNA synthetase (TcYRS) SOP; format: functional; conditions: 30 µM
[8] = molecular target: Chromo domain-containing protein 1 (Saccharomyces cerevisiae (strain ATCC 204508 / S288c) (Baker's yeast)) (UniProt P32657); assay: ScCHD-1 Enzyme Inhibition Assay; format: functional; conditions: 30 µM; further: in the data most compounds retested in dose-response had high values
Chain of Chromo domain-containing protein 1 (Saccharomyces cerevisiae (strain ATCC 204508 / S288c) (Baker's yeast)) (P32657 whole entry, the tested form may be a part): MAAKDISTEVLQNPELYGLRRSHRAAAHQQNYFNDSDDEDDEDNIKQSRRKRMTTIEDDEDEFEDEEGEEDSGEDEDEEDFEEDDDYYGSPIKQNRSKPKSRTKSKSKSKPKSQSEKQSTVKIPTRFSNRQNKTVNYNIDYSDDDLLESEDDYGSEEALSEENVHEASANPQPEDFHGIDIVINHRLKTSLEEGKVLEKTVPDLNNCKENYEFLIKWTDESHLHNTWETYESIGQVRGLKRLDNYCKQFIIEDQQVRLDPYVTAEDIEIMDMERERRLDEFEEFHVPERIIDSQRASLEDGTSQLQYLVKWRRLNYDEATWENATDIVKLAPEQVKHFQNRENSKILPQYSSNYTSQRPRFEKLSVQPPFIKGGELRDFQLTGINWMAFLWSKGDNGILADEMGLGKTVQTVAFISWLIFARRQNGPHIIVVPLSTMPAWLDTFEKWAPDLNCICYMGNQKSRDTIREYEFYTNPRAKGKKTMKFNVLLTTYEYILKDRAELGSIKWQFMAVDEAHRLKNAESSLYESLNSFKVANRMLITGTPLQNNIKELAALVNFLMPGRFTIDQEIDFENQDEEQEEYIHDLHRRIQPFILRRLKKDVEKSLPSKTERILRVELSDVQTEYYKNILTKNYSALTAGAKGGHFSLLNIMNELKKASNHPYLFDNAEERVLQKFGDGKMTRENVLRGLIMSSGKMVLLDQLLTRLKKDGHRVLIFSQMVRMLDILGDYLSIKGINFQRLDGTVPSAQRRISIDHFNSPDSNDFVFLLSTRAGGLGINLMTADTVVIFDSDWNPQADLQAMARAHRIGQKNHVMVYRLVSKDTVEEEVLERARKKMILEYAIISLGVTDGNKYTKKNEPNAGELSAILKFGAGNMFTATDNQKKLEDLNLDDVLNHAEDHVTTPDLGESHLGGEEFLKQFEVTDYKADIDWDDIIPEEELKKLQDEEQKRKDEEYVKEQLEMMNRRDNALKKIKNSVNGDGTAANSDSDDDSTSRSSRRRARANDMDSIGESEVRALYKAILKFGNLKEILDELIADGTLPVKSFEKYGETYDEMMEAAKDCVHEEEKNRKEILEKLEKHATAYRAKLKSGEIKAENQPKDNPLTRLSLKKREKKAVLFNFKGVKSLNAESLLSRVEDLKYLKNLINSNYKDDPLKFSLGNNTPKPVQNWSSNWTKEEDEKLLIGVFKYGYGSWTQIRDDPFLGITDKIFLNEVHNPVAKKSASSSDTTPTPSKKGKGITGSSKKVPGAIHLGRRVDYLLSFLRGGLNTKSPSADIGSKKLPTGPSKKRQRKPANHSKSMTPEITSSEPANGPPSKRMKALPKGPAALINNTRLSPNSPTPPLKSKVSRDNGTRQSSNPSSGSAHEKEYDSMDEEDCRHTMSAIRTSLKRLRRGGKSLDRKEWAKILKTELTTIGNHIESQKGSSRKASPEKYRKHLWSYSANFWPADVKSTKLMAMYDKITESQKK

Chain of Protein translocase subunit SecA (Escherichia coli (strain K12)) (P10408 whole entry): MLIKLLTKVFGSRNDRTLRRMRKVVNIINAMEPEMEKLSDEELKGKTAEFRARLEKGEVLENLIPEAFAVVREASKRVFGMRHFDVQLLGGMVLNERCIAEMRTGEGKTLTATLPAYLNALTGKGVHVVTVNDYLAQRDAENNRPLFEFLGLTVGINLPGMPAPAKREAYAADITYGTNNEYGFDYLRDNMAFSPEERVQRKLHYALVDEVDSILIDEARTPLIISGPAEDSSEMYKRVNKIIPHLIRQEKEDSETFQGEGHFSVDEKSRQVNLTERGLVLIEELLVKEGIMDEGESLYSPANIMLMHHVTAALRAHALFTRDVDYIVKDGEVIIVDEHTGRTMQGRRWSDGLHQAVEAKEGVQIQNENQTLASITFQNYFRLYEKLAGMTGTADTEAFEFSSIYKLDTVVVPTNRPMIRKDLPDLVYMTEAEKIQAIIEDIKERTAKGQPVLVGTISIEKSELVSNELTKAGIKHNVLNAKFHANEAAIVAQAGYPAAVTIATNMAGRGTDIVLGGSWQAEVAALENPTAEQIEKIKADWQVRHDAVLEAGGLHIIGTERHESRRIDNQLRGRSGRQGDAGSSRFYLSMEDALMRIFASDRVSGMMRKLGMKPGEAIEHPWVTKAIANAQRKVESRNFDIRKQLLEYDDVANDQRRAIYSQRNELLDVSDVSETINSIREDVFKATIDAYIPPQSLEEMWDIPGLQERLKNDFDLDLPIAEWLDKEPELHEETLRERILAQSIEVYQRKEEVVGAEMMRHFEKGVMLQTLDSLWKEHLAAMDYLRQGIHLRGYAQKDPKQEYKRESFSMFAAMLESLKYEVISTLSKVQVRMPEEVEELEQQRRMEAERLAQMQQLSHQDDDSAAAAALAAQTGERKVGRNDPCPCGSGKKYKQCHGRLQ
Chain of Sialic acid-binding Ig-like lectin 9 (Homo sapiens) (Q9Y336 whole entry): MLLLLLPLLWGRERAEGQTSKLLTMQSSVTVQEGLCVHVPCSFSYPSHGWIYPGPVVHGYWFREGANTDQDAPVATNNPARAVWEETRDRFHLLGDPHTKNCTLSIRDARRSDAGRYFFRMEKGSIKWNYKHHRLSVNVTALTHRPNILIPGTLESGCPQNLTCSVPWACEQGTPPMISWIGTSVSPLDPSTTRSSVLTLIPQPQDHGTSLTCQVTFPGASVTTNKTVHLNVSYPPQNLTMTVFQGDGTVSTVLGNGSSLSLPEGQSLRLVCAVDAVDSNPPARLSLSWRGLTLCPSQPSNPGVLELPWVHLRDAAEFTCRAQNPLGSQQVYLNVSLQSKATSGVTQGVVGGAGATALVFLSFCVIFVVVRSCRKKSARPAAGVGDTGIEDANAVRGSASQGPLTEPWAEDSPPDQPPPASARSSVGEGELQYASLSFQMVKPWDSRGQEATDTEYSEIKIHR

Compound	Percent Effect [1]	Percent Effect [2]	Percent Effect [3]	Percent Effect (Trypanosoma cruzi)	Percent Effect [4]	Percent Effect [5]	Percent Effect (Homo sapiens)	Percent Effect [6]	Percent Effect [7]	Percent Effect [8]
Cc1ccc(-c2cc(CN3CCCC(Cn4cncn4)C3)on2)cc1 (stereo not given)	-6.67%	7.79%	-2.07%	-1.68%	1.84%	4.39%	28%	0%	4.71%	-3.73%
CC(C)(C)c1nnc(CN2CCOC(Cn3cncn3)C2)o1 (stereo not given)	-3.4%	17.9%	1.77%	9.67%	-6.56%	4.18%	8.6%	4.31%	18.1%	-4.15%
c1cnn(CCNCc2csc(-c3ccsc3)n2)c1	-6.54%	-12.8%	-10.8%	-5.92%	-1.23%	20.6%	24.6%	-6.22%	-1.21%	0.287%
CN(C)c1cc(CNC(=O)Nc2ccc(S(C)(=O)=O)nc2)ccn1	-1.24%	10.3%	-5.84%	0.845%	1.64%	10.3%	-0.626%	6.22%	25.3%	-2.59%
CCn1c(C)cc(C(=O)N2CCCC(n3nc(C)nc3C)C2)c1C (stereo not given)	-5.54%	12.8%	-10.5%	7.23%	-0.41%	4.35%	4.11%	1.44%	10.8%	-5.05%
Cc1cnn(CCNCc2nnc(C3CC3)o2)c1	2.37%	26%	-7.5%	0.746%	-8.4%	16%	32.1%	6.86%	28.2%	-8.53%
CC(C)N1CC(C(=O)NCc2ccnc(-n3cccn3)c2)CC1=O (stereo not given)	-1.72%	12.8%	-8.26%	0.469%	8.2%	3.33%	25.3%	5.26%	13.2%	-3.04%
CC(C)c1cc(NC(=O)CN2CCC(N3CCNC3=O)CC2)on1	-2.95%	15.6%	8.63%	-6.16%	1.02%	0.877%	23.3%	5.88%	11.8%	-7.14%
CC1CCCN(C(=O)c2cccc(CS(C)(=O)=O)c2)C1 (stereo not given)	0.484%	15.4%	-22.1%	2.72%	-0.41%	22.4%	6.02%	4.31%	22.9%	20.9%
COCC(=O)N1CCC(c2nccnc2Oc2cccnc2C)CC1	0.43%	14.7%	-6.2%	-3.35%	4.87%	15.6%	-0.132%	0%	7.5%	-22.1%
Cc1ccc(Cl)cc1N1CCC(CNC(=O)CCn2ccnn2)C1 (stereo not given)	-2.11%	12.8%	-5.81%	-2.35%	8.61%	15.8%	24.6%	5.26%	18.1%	0.402%
